Laboratory results reported in PubChem BioAssay (NCI).
The panel holds about 83,000 compounds, 20% with a hit somewhere; the sample as a whole holds those more often.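 Plates (96-well) were seeded with cells, treated with compound at one concentration, and incubated for 48 hours before percent growth was determined.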 The source made the active and inactive calls. The calls were made as follows: active = growth percent below 10; inactive = the rest.

Legend:
Test in all cases: NCI-60 one-dose screen, 48 h (100 = growth as untreated, 0 = no growth, -100 = all killed)
BT-549 breast = conditions: 10 µM unless noted
MDA-MB-435 melanoma = conditions: 10 µM unless noted
SW-620 colon = conditions: 10 µM unless noted
MCF7 breast = conditions: 10 µM
HCT-116 colon = conditions: 10 µM unless noted
HCC-2998 colon = conditions: 10 µM unless noted
KM12 colon = conditions: 10 µM unless noted

Measured: growth

COC(=O)C1=C(C)NC(C)=C(C(=O)OC)C(N2C(=O)CCC2=O)C1 (centres undefined)
inactive: BT-549 breast 79.4% | MDA-MB-435 melanoma 81.7% | SW-620 colon 44.7% | MCF7 breast 69.6% | HCT-116 colon 57.5% | HCC-2998 colon 105% | KM12 colon 94.7%

CCOC(=O)c1c(Cl)c2c(n1Cc1ccccc1)-c1oncc1CCC2
active: MDA-MB-435 melanoma -12.9%
inactive: BT-549 breast 87.6% | SW-620 colon 39.5% | MCF7 breast 37.5% | HCT-116 colon 50.3% | HCC-2998 colon 61.8% | KM12 colon 53.1%

N#C/C(=C1\SC(=O)CN1c1ccccc1)c1nc2ccccc2s1
inactive: BT-549 breast 103% | MDA-MB-435 melanoma 102% | SW-620 colon 93.5% | MCF7 breast 73.8% | HCT-116 colon 89% | HCC-2998 colon 97.3% | KM12 colon 98.4%

COc1cc2nc(NC3CCCC3)nc(NC3CCN(C(C)C)CC3)c2cc1OC
active: MDA-MB-435 melanoma -34.3%
inactive: BT-549 breast 76.7% | SW-620 colon 59.2% | MCF7 breast 39.8% | HCT-116 colon 66.5% | HCC-2998 colon 29.6% | KM12 colon 79.2%

COC(=O)c1c2c(c(C)[n+]([O-])c1C)C(=O)C=C(NCc1ccc(F)c(F)c1)C2=O
active: BT-549 breast -97.2% | MDA-MB-435 melanoma -92.2% | SW-620 colon -43% | MCF7 breast -65.7% | HCT-116 colon -53.9% | HCC-2998 colon -66.5% | KM12 colon -14.9%

COc1ccc(C2=NN(/C=C3\SC(=O)NC3=Nc3ccc(F)cc3)C(c3ccc(F)cc3)C2)cc1 (centres undefined)
inactive: BT-549 breast 98% | MDA-MB-435 melanoma 106% | SW-620 colon 99.2% | MCF7 breast 94.5% | HCT-116 colon 105% | HCC-2998 colon 101% | KM12 colon 98.2%

Cc1nc(Nc2ccccn2)sc1C(=O)/C=C/c1ccc(Cl)cc1
active: MDA-MB-435 melanoma -28.8% | KM12 colon 8.26%
inactive: BT-549 breast 19% | SW-620 colon 25.2% | MCF7 breast 17.6% | HCT-116 colon 14.3% | HCC-2998 colon 21.6%

CCOc1ccc2c(c1)CN(Cc1ccc(Cl)cc1)CO2
inactive: BT-549 breast 112% | MDA-MB-435 melanoma 64.7% | SW-620 colon 69.6% | MCF7 breast 59.4% | HCT-116 colon 38.7% | HCC-2998 colon 86.4% | KM12 colon 57.7%

Oc1[nH]c2ccccc2c1N=Nc1nnc2n1N=C(c1ccccc1)CS2
inactive: BT-549 breast 72.8% | MDA-MB-435 melanoma 93.8% | SW-620 colon 106% | MCF7 breast 71.9% | HCT-116 colon 86.4% | HCC-2998 colon 81.3% | KM12 colon 95.2%

CC1(O)COCCCCOc2c(CN)cccc2NC(=O)c2nc(cnc2N)-c2ccc(cc2)S(=O)(=O)C(C)(C)C1 (centres undefined)
inactive: BT-549 breast 85.4%
active: MDA-MB-435 melanoma -93.4% | SW-620 colon -64.2% | MCF7 breast -79.4% | HCT-116 colon -56.5% | HCC-2998 colon -1.91% | KM12 colon -72.7%

COc1cccc2c1C=C1CCCCC3=Cc4c(OC)cccc4OC13O2
inactive: BT-549 breast 64% | SW-620 colon 27.2% | MCF7 breast 26.5% | HCT-116 colon 22.1% | HCC-2998 colon 71.1% | KM12 colon 32.3%
active: MDA-MB-435 melanoma -15.8%

CCOC(=O)C1=C(C)N=c2s/c(=C\c3cc(Cl)ccc3O)c(=O)n2C1c1ccc(OC)cc1 (centres undefined)
inactive: BT-549 breast 102% | MDA-MB-435 melanoma 107% | SW-620 colon 103% | MCF7 breast 93.2% | HCT-116 colon 72.2% | HCC-2998 colon 98.6% | KM12 colon 94.2%

C#CCn1cc(C=C2C(=O)NC(=O)NC2=O)c2cc(Cl)ccc21
inactive: BT-549 breast 64.6% | MDA-MB-435 melanoma 88.3% | SW-620 colon 97.7% | MCF7 breast 72.4% | HCT-116 colon 71.5% | HCC-2998 colon 95.6% | KM12 colon 85.6%

COC(=O)/C(CCC=C(C)C)=C1\[C@@H](OC(C)=O)C[C@@]2(C)[C@H]1CC(=O)[C@H]1[C@@]3(C)CC[C@H](NCc4ccccc4)[C@@H](C)[C@@H]3CC[C@@]12C
inactive: BT-549 breast 89.7% | MDA-MB-435 melanoma 91.2% | SW-620 colon 81.5% | MCF7 breast 82.2% | HCT-116 colon 73% | HCC-2998 colon 66.6% | KM12 colon 101%

NC(CCl)=NCCC[C@H](N)C(=O)O
inactive: BT-549 breast 129% | MDA-MB-435 melanoma 100% | SW-620 colon 100% | MCF7 breast 84.8% | HCT-116 colon 99% | HCC-2998 colon 99.9% | KM12 colon 106%

CCOC(=O)C1(Cc2ccccc2)CCN(Cc2cccc(OC)c2O)CC1
inactive: BT-549 breast 50.4% | MDA-MB-435 melanoma 20.1% | SW-620 colon 20.9% | MCF7 breast 13.9% | HCT-116 colon 21% | HCC-2998 colon 11.9% | KM12 colon 22.2%

O=Cc1c(OCc2cnnn2CC(=O)Nc2ccc(Br)cc2)ccc2ccccc12
inactive: BT-549 breast 80.8% | MDA-MB-435 melanoma 102% | SW-620 colon 91.3% | MCF7 breast 84.1% | HCT-116 colon 101% | HCC-2998 colon 94.3% | KM12 colon 88.7%
